In PubChem BioAssay (NCATS):
A number with no mark means an inactive call. Records with an inconclusive call do not appear. Calls of active or inactive are those of the source. Unless noted, calls come from the whole dose curve; as a rule, active = well fitted curve in either direction with a large enough effect (not every such curve was filed as active); inconclusive = small, poorly fitted or top-dose-only effect, or another doubt; inactive = flat fitted curve, though single readings scatter.

Columns and labels:
[1] = AP1 Signaling Pathway (AID 357); settings: ME-180 AP-1-bla reporter, EGF-induced, beta-lactamase ratio, 5 h; at 17.2 µM (top of the series) unless noted;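 note: ME-180 reporter cells stimulated with EGF at its EC50 level; % is set by controls: 0 for no effect and ±100 for the full control effect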
Procedure, shortened: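 Read-out was the 460nm/530nm emission ratio (excitation 405nm) after CCF4 loading for 2.5 hours at room temperature. Cells carried an AP-1-driven beta-lactamase reporter, were stimulated with EC50 EGF plus compound for 5 hours, and AC50 values came from titrations.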

[2] = Stat Signaling Pathway (AID 446); settings: ME-180 SIE beta-lactamase reporter, IL-6 stimulated, 5 h; at 17.2 µM (top of the series) unless noted;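 note: ME-180 cervical cancer cells given 40 pM IL-6 alongside compound; SIE-controlled beta-lactamase reporter measured as 460/530 nm FRET emission ratio; % is set by controls: 0 for no effect and ±100 for the full control effect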
Procedure, shortened: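 Normalization used AC90 stimulation (300 pM IL-6) and AC90 inhibition (125 nM pan-JAK inhibitor at 40 pM IL-6). The underlying signal is SIE-driven beta-lactamase in ME-180 cells after 5 h IL-6 exposure with compound.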

[3] = molecular target: Glucocorticoid receptor (Homo sapiens) (UniProt P04150); test: GR-GFP Redistribution (AID 450;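 active = compounds whose dose series gives a full or clear partial fitted curve of increased nuclear translocation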; note: potency is the fitted concentration of half-maximal effect)
[4] = NFAT Signaling Pathway (AID 444); settings: Jurkat NFAT-bla M1, carbachol, beta-lactamase ratio, 5 h; at 17.2 µM (top of the series) unless noted;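 note: carbachol stimulus at about its EC50 of 1 µM final; % is set by controls: 0 for no effect and ±100 for the full control effect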
Procedure, shortened: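 Jurkat cells with NFAT-driven β-lactamase reporter and co-expressed M1 receptor, stimulated with carbachol (final 1 uM, ~EC50), compound titration, 5 h at 37 °C. CCF4 loaded 1 h at RT; 460/530 nm ratio gave %activity and AC50.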

[5] = qHTS Assay for Identification of Small Molecule Agonists for Hypoxia Response Element Signaling Pathway (AID 914; active = well fitted activation curve with a large enough effect in the signal ratio, with a control signal flat, not every such curve was filed as active; the % refers to the signal ratio; note: potency is the fitted concentration of half-maximal effect; for activation: % of control where 0% means no effect); settings: ME-180 (cervical carcinoma) HRE-bla reporter, beta-lactamase ratio, CoCl2, 17 h; activation: stronger effect = higher value
Procedure, shortened: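 AC50 values come from titration-series %Activity, taken as the 460/530nm ratio of CCF4 fluorescence (excitation 405nm). CellSensor HRE-bla ME-180 cells were treated 17 hours at 37 C with compound plus an EC50 level of CoCl2.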

[6] = molecular target: Glucocorticoid receptor (Homo sapiens) (UniProt P04150); test: GR-EFC Redistribution (AID 451; calls by dose curve; note: potency is the fitted concentration of half-maximal effect); settings: CHO-K1 GR-EFC translocation, beta-gal luminescence, 2 h
Procedure, shortened: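 CHO-K1 cells expressing nuclear EA and GR-ED fragments of b-gal; compounds titrated up to 46 uM final, 2 h at 37 C. GR nuclear translocation read as complemented b-gal luminescence after 1 h RT detection.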

[7] = molecular target: 3',5'-cyclic-AMP phosphodiesterase 4B (Homo sapiens) (UniProt Q07343); test: qHTS Assay for Inhibitors of PDE-IV (AID 607; active = well fitted activation curve with a large enough effect in the main read-out, with a control signal flat, not every such curve was filed as active; note: % of control where 0% means no effect)
Procedure, shortened: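 HEK293 ACTOne cells with CNG channel (1000/well), endogenous PDE4; membrane potential dye, compounds up to 22.9 uM final. Fluorescence Ex 535/Em 590; RO 20-1724 (100 uM final) as reference.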

Sequence of Glucocorticoid receptor (Homo sapiens) (P04150 whole entry, looked up, the tested form may be a part): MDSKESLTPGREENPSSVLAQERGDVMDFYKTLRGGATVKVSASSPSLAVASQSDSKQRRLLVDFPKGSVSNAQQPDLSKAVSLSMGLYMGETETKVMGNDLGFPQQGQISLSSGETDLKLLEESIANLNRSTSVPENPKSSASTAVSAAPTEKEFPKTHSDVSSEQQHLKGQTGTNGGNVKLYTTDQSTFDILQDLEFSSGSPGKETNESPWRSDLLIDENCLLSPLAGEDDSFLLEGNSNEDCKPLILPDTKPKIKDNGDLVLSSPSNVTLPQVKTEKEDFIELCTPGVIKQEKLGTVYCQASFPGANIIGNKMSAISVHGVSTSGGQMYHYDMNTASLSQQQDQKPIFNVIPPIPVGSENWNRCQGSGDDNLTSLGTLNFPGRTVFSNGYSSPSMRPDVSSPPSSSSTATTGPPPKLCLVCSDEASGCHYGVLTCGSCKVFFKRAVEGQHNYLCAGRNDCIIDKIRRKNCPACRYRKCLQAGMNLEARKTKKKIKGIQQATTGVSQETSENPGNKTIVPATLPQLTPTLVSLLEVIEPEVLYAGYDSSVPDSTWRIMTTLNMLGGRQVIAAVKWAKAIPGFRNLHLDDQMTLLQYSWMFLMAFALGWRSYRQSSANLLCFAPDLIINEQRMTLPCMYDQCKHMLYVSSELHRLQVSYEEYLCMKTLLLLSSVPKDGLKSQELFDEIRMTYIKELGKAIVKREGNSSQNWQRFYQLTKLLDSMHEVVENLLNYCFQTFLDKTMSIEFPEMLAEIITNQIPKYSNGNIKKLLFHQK
Sequence of 3',5'-cyclic-AMP phosphodiesterase 4B (Homo sapiens) (Q07343 whole entry, looked up): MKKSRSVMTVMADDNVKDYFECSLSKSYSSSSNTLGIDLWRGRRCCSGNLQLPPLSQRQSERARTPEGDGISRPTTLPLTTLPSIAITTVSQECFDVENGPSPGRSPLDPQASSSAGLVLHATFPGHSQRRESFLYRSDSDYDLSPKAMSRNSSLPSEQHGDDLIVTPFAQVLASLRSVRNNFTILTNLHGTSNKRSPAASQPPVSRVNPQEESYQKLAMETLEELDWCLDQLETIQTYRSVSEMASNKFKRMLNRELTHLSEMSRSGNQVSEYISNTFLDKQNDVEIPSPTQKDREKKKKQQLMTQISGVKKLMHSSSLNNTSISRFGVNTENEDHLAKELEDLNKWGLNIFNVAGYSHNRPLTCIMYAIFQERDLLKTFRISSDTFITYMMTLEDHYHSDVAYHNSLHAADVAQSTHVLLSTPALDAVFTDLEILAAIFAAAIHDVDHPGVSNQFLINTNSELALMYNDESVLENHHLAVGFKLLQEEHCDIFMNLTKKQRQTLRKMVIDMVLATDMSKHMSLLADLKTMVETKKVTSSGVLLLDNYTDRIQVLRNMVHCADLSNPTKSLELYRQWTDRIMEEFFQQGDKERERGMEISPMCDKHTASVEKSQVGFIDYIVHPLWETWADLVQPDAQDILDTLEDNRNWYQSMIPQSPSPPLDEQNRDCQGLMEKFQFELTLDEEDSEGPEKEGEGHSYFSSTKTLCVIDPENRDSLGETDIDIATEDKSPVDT

N#Cc1nc(COc2ccccc2Cl)oc1NCc1ccc(F)cc1
activity change, negative = inhibition [1]: -5.24%
activity, negative = inhibition [2]: -20.3%
Potency [3]: > 20.6 µM

CCOC(=O)C(O)(C1C(=O)CC(C)(C)CC1=O)C(F)(F)F (stereo unspecified)
activity change, negative = inhibition [1]: 10.7%
activity change, negative = inhibition [4]: 7.75%
Potency [5]: 10 µM (active)

CCOC(=O)C1CCN(c2nc3ccccc3nc2C(C#N)C(=O)OCCOC)CC1 (stereo unspecified)
activity change, negative = inhibition [1]: -17.6%
activity, negative = inhibition [2]: -9.08%
Potency [3]: > 20.6 µM

COc1cc2c(cc1OC)C1(CCCC1)C(N)=C2C#N
activity change, negative = inhibition [1]: -17.7%
activity change, negative = inhibition [4]: -1.71%
Potency [3]: > 20.6 µM

CC(=O)Oc1oc(-c2ccccc2)nc1/C=N/c1ccccn1
activity change, negative = inhibition [1]: -71.1%
activity change, negative = inhibition [4]: -130% (active)
Potency [3]: > 20.6 µM

Cc1ccc2[nH]c3c(c2c1)CN(C(=O)CN1CCCc2ccccc21)CC3
activity change, negative = inhibition [1]: -22.5%
activity, negative = inhibition [2]: -11.3%
Potency [3]: > 20.6 µM

CC[C@H](C)[C@@H]1O[C@]2(CC[C@@H]1C)C[C@H]1C[C@H](CC=C(C)[C@@H](O[C@@H]3C[C@H](OC)[C@H](O[C@@H]4C[C@H](OC)[C@H](O)[C@H](C)O4)[C@H](C)O3)[C@@H](C)C=CC=C3CO[C@@H]4[C@@H](O)C(C)=C[C@@H](C(=O)O1)[C@]34O)O2
activity change, negative = inhibition [1]: -26.8%
activity change, negative = inhibition [4]: -35.3%
Potency [3]: > 20.6 µM
Potency [6]: > 20.6 µM
Potency [7]: inactive

CCOP(=O)(c1ccccc1)c1nc(-c2ccccc2C)oc1N1CCCCC1 (stereo unspecified)
activity change, negative = inhibition [1]: -1.96%
activity, negative = inhibition [2]: 0.694%
Potency [3]: > 20.6 µM

CCN1CCc2c(C#N)c(N3CCOCC3)nc(NCc3ccccc3)c2C1
activity change, negative = inhibition [1]: 1.6%
activity, negative = inhibition [2]: 1.47%

O=c1cc(-c2ccco2)nc(-c2cccs2)o1
activity change, negative = inhibition [1]: 6.68%
activity, negative = inhibition [2]: 8.1%
Potency [3]: > 20.6 µM

CCOC(=O)c1[nH]c2ccccc2c1N=C(C)N(CC)CC
activity change, negative = inhibition [1]: 4.17%
activity, negative = inhibition [2]: 5.19%
Potency [3]: > 20.6 µM

Cc1ccc(-c2nn3c(-c4cccc(Cl)c4)nnc3s2)cc1
activity change, negative = inhibition [1]: 24.6%
activity change, negative = inhibition [4]: -1.56%
Potency [3]: > 20.6 µM

CC1(C)Cc2c(sc3nc4n(c(=N)c23)CCCCC4)CO1
activity change, negative = inhibition [1]: 19.2%
activity, negative = inhibition [2]: 3.32%
Potency [3]: > 20.6 µM

COc1ccc(-c2nn3c(COc4ccccc4)nnc3s2)cc1OC
activity change, negative = inhibition [1]: -9.35%
activity change, negative = inhibition [4]: 6.83%
Potency [3]: > 20.6 µM
activation [5]: -19.3%

COc1ccc(CCCNC(=O)CC#N)cc1OC
activity change, negative = inhibition [1]: 13.8%
activity change, negative = inhibition [4]: -4.61%
Potency [3]: > 20.6 µM
activation [5]: 5.59%

CCOC(=O)COn1c(=O)c(-c2ccco2)[n+]([O-])c2ccccc21
activity change, negative = inhibition [1]: -20.1%
activity, negative = inhibition [2]: 12.3%
Potency [3]: > 20.6 µM

CCCCCCOc1ccc(C(=O)n2cnc(N)n2)cc1
activity change, negative = inhibition [1]: -12.8%
activity, negative = inhibition [2]: 27.4%
Potency [3]: > 20.6 µM

COC(=O)c1ccc(C2NC(C(=O)O)CS2)cc1 (stereo unspecified)
activity change, negative = inhibition [1]: 5.95%
activity change, negative = inhibition [4]: 6.25%
Potency [3]: > 20.6 µM

O=C(CC(c1ccccc1)c1ccco1)N1CCOCC1 (stereo unspecified)
activity change, negative = inhibition [1]: -9.46%
activity change, negative = inhibition [4]: 1%
Potency [3]: > 20.6 µM

CC(C)COc1ccc(C(=O)OCCN2CCOCC2)c(O)c1
activity change, negative = inhibition [1]: 1.3%
activity, negative = inhibition [2]: 0.653%
Potency [3]: > 20.6 µM

Cc1cccc(C)c1OCC(O)CNS(=O)(=O)c1ccccc1C(=O)N1CCCCC1 (stereo unspecified)
activity change, negative = inhibition [1]: -10.2%
activity, negative = inhibition [2]: -0.145%
Potency [3]: > 20.6 µM

CC(=O)OCC(=O)[C@@]1(O)CC[C@H]2[C@@H]3CCC4=CC(=O)CC[C@]4(C)[C@H]3[C@@H](O)C[C@@]21C
activity change, negative = inhibition [1]: 11.1%
activity, negative = inhibition [2]: -11.6%
Potency [3]: > 20.6 µM

N#Cc1c2c(c(-c3ccccc3)[nH]c1=O)CCCC2
activity change, negative = inhibition [1]: 5.23%
activity change, negative = inhibition [4]: 10.7%
Potency [3]: > 20.6 µM

Cn1nnc2c(sc3nc(N4CCOCC4)c4c(c32)CCCC4)c1=O
activity change, negative = inhibition [1]: -0.625%
activity, negative = inhibition [2]: -0.897%
Potency [3]: > 20.6 µM

CCCCCCSC1=C(C#N)C(c2ccccc2)CC(=O)N1 (stereo unspecified)
activity change, negative = inhibition [1]: -25.4%
activity, negative = inhibition [2]: -19.8%
Potency [3]: > 20.6 µM

COC(=O)c1cc(=O)n2c(-c3ccc(OC)cc3)csc2n1
activity change, negative = inhibition [1]: -2.63%
activity, negative = inhibition [2]: 5.85%
Potency [3]: > 20.6 µM

CCOC(=O)C1=Nc2ccccc2C1=[N+]=[N-]
activity change, negative = inhibition [1]: -19%
activity, negative = inhibition [2]: -23.9%
Potency [3]: > 20.6 µM

CC(C)CSc1nc(N2CCOCC2)c2c(c1C#N)CC(C)(C)SC2
activity change, negative = inhibition [1]: -7.32%
activity, negative = inhibition [2]: 2.55%
Potency [3]: > 20.6 µM

O=S(=O)(c1ccc(Cl)cc1)N1CCC(N2CCCCCC2)CC1
activity change, negative = inhibition [1]: 9.12%
activity, negative = inhibition [2]: 3.47%
Potency [3]: > 20.6 µM

Cc1ccsc1C1NC(=O)c2c(sc3c2CCCC3)N1 (stereo unspecified)
activity change, negative = inhibition [1]: -25.1%
activity, negative = inhibition [2]: -6.73%
Potency [3]: > 20.6 µM

N#CC1=C2SCC(O)(c3ccccc3)N2C(=O)CC1c1ccccc1 (stereo unspecified)
activity change, negative = inhibition [1]: -17.2%
activity, negative = inhibition [2]: -21.7%
Potency [3]: > 20.6 µM
